From the supplement of paper PMC13380429

Assays:
[1] = test system: Vero E6 infected with SARS-CoV-2; test: morphology score (similarity to uninfected cells); higher = more like uninfected cells; conditions: 24 h
[2] = test system: Vero E6 infected with SARS-CoV-2; test: SARS-CoV-2 infection rate relative to infected DMSO; higher = more infection, active = 60 or less; conditions: 24 h

## Cc1nc2sccn2c(=O)c1CCN1CCC(=C(c2ccccc2)c2ccc(F)cc2)CC1 (10 µM)
[1]
  morphology score: 0.149
[2]
  SARS-CoV-2 infection rate: 81.5% (inactive)

## COc1nccnc1NS(=O)(=O)c1ccc(N)cc1 [sulfametopyrazine] (10 µM)
[1]
  morphology score: -0.162
[2]
  SARS-CoV-2 infection rate: 112% (inactive)

## O=C(O)CCC(=O)OC[C@@H](NC(=O)C(Cl)Cl)[C@H](O)c1ccc([N+](=O)[O-])cc1 [chloramphenicol-sodium-succinate] (10 µM)
[1]
  morphology score: 0.049
[2]
  SARS-CoV-2 infection rate: 108% (inactive)

## CC(C)(C)C(=O)C(Oc1ccc(Cl)cc1)n1ccnc1 (configuration not stated) [climbazole] (10 µM)
[1]
  morphology score: 0.217
[2]
  SARS-CoV-2 infection rate: 91.5% (inactive)

## Cc1nccn1CC1CCc2c(c3ccccc3n2C)C1=O (configuration not stated) [ondansetron] (10 µM)
[1]
  morphology score: 0.253
[2]
  SARS-CoV-2 infection rate: 90% (inactive)

## C[C@@H]1O[C@@H](O[C@H]2[C@H](Oc3cc(O)c(C(=O)CCc4ccc(O)cc4)c(O)c3)O[C@H](CO)[C@@H](O)[C@@H]2O)[C@H](O)[C@H](O)[C@H]1O [naringin-dihydrochalcone] (10 µM)
[1]
  morphology score: 0.0437
[2]
  SARS-CoV-2 infection rate: 107% (inactive)

## CO/N=C(\C(=O)N[C@@H]1C(=O)N2C(C(=O)[O-])=C(C[n+]3ccn4ncccc43)CS[C@H]12)c1nsc(N)n1 [cefozopran] (10 µM)
[1]
  morphology score: 0.0209
[2]
  SARS-CoV-2 infection rate: 112% (inactive)

## O=c1[nH]cnc2c1ncn2[C@H]1CC[C@@H](CO)O1 [didanosine] (10 µM)
[1]
  morphology score: 0.186
[2]
  SARS-CoV-2 infection rate: 112% (inactive)

## CS(=O)(=O)c1cc(F)cc2c3c(n(Cc4ccc(Cl)cc4)c12)[C@@H](CC(=O)O)CC3 [laropiprant] (10 µM)
[1]
  morphology score: 0.0115
[2]
  SARS-CoV-2 infection rate: 106% (inactive)

## COc1cc(N2CCC(O)CC2)ccc1Nc1cc(Nc2ccccc2S(=O)(=O)C(C)C)c2cc[nH]c2n1 (0.833333 µM)
[1]
  morphology score: -0.0202
[2]
  SARS-CoV-2 infection rate: 106% (inactive)

## O=C(NOCCO)c1ccc2cncn2c1Nc1ccc(I)cc1F (0.833333 µM)
[1]
  morphology score: -0.298
[2]
  SARS-CoV-2 infection rate: 121% (inactive)

## O=C(NC1CCC1)c1ccc(C#Cc2cccc(F)c2)nc1 (10 µM)
[1]
  morphology score: 0.0178
[2]
  SARS-CoV-2 infection rate: 99% (inactive)

## OCc1cc([C@@H](O)CNCCCCCCOCCOCc2c(Cl)cccc2Cl)ccc1O [vilanterol] (10 µM)
[1]
  morphology score: 0.0228
[2]
  SARS-CoV-2 infection rate: 111% (inactive)

## Cc1cc(Nc2cc(CN3CCOCC3)c3nc(C)c(Cc4ccc(Cl)cc4F)n3n2)n[nH]1 (0.833333 µM)
[1]
  morphology score: -0.0116
[2]
  SARS-CoV-2 infection rate: 107% (inactive)

## N[C@H]1C[C@@H]1c1ccc(-c2cccc(O)c2)cc1 (10 µM)
[1]
  morphology score: 0.246
[2]
  SARS-CoV-2 infection rate: 87% (inactive)

## O=C1Nc2ccc(Cl)c3c2C1(CCCCN1CC=C(c2ccc(Cl)cc2)CC1)CCC3 (configuration not stated) (0.833333 µM)
[1]
  morphology score: 0.0484
[2]
  SARS-CoV-2 infection rate: 106% (inactive)

## Cc1ccc(/N=C/N(C)/C=N/c2ccc(C)cc2C)c(C)c1 [amitraz] (10 µM)
[1]
  morphology score: 0.147
[2]
  SARS-CoV-2 infection rate: 106% (inactive)

## Oc1cc(O)cc(O)c1 [phloroglucin] (10 µM)
[1]
  morphology score: -0.0825
[2]
  SARS-CoV-2 infection rate: 114% (inactive)

## NC[C@@H]1CC[C@@H](N)[C@@H](O[C@H]2[C@H](O)[C@@H](O[C@H]3O[C@H](CO)[C@@H](O)[C@H](N)[C@H]3O)[C@H](N)C[C@@H]2N)O1 [dibekacin] (10 µM)
[1]
  morphology score: 0.0218
[2]
  SARS-CoV-2 infection rate: 103% (inactive)

## CC(=O)O[C@]1(C(C)=O)CC[C@H]2[C@@H]3C=C(C)C4=CC(=O)CC[C@]4(C)[C@H]3CC[C@@]21C [megestrol-acetate] (10 µM)
[1]
  morphology score: 0.21
[2]
  SARS-CoV-2 infection rate: 100% (inactive)

## CCCCN1CCCC1CNC(=O)c1cc(C#N)c2ccccc2c1OC (configuration not stated) [nafadotride] (10 µM)
[1]
  morphology score: 0.327
[2]
  SARS-CoV-2 infection rate: 89% (inactive)

## CN(C)Cc1ccc(S(=O)(=O)n2ccc(/C=C/C(=O)NO)c2)cc1 [resminostat] (0.833333 µM)
[1]
  morphology score: -0.101
[2]
  SARS-CoV-2 infection rate: 116% (inactive)

## CC(=O)O[C@H]1Cc2ccccc2N(C(N)=O)c2ccccc21 [eslicarbazepine-acetate] (10 µM)
[1]
  morphology score: 0.137
[2]
  SARS-CoV-2 infection rate: 106% (inactive)

## CO/N=C(\C(=O)N[C@@H]1C(=O)N2C(C(=O)O)=C(CSc3nc(=O)c(O)nn3C)CS[C@H]12)c1csc(N)n1 [ceftriaxone] (10 µM)
[1]
  morphology score: -0.108
[2]
  SARS-CoV-2 infection rate: 112% (inactive)

## O=C(CCCl)NCc1ccccc1 [beclamide] (10 µM)
[1]
  morphology score: 0.278
[2]
  SARS-CoV-2 infection rate: 97.5% (inactive)

## O=[N+]([O-])c1cn2c(n1)OC[C@@H](OCc1ccc(-c3ccc(OC(F)(F)F)cc3)nc1)C2 (10 µM)
[1]
  morphology score: -0.214
[2]
  SARS-CoV-2 infection rate: 110% (inactive)
